Values without a mark were called inactive. Inconclusive results are not listed. Calls of active or inactive are those of the source. Unless noted, the call rests on the fitted dose curve.

Assay [1] can be described thus: Nuclear factor erythroid 2-related factor 2/antioxidant responsive element (Nrf2/ARE) small molecule agonists: qHTS cell viability counter screen in human keratinocytes (AID 1919968; active means well fitted curve in the direction sought with a large enough effect in the repeat runs; an effect the other way counts as inactive or inconclusive; further: nearly all actives have a fitted effect of over 55% in size; further: potency means the concentration at half of the fitted maximal effect). The essentials: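 Stably transfected HaCaT (KeratinoSens), 1,500/well. Test agents in DMSO were applied for 23 h, 37 C/5% CO2. CellTiter-Fluor was incubated 1 h before the fluorescence read.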
For orientation: In qHTS, concentration-response curves come from the screen itself.

Assay [2] can be described thus: Nuclear factor erythroid 2-related factor 2/antioxidant responsive element (Nrf2/ARE) small molecule agonists: luciferase reporter gene qHTS assay in human keratinocytes (AID 1919969). Further: nearly all actives have a fitted effect of over 35% in size. Further: potency means the concentration at half of the fitted maximal effect. For orientation: Reporter assays use an easily measured gene product as a stand-in for the process of interest.
Assay [3] concerns the target KiSS-1 receptor (Homo sapiens) (UniProt Q969F8). Nature of the assay: Human kisspeptin (KISS1R) small molecule agonists, calcium flux assay in KISS1R-HEK293 cells (AID 1920064; active means well fitted curve in the direction sought with a large enough effect in the repeat runs; an effect the other way counts as inactive or inconclusive). The gist of the method: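 After overnight (18 h) culture at 37 C/5% CO2, human KISS1R-HEK293 cells received calcium dye for 1 h, then test compound; emission at 540 nm (excitation 480 nm) was tracked for 3 min.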
On the technique in general: Calcium assays in cells follow changes in intracellular calcium, usually with a dye or a luminescent sensor.

Assay [4] can be described thus: G protein-coupled receptor (GPCR) small molecule agonists, calcium flux assay: HEK293 wild type cell line counter screen (AID 1920065). The gist of the method: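 Following 18 h incubation at 37 C/5% CO2, plates got calcium dye for 1 h; compounds, ATP or DMSO were then pinned in and fluorescence followed kinetically (480/540 nm).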
Assay [5] in a line: p53 small molecule agonists, cell-based qHTS assay with human liver microsomes: qHTS cell viability counter screen (AID 1963579). Further: nearly all actives have a fitted effect of over 45% in size. Further: potency means the concentration at half of the fitted maximal effect. The essentials: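 Metabolically activated exposure: compounds, human liver microsomes and NADPH (0.5 mg/mL final apiece) were added to p53RE-bla cells seeded 5 h earlier, left 16 h at 37 C, and then assessed for viability by CellTiter-Glo luminescence.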

A short description of assay [6]: p53 small molecule agonists, cell-based qHTS assay with rat liver microsomes: qHTS cell viability counter screen (AID 1963580). Further: nearly all actives have a fitted effect of over 45% in size. Further: potency means the concentration at half of the fitted maximal effect. The essentials:
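Rat liver microsome (0.5 mg/mL final) and NADPH (0.5 mg/mL final) co-incubation with compounds for 16 h at 37 C on HCT-116 p53RE-bla cells; cytotoxicity taken from intracellular ATP luminescence.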

Assay [7] in a line: p53 small molecule agonists, cell-based qHTS assay: qHTS cell viability counter screen (AID 1963581). Further: nearly all actives have a fitted effect of over 45% in size. The essentials: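 qHTS counter screen: 16 h compound exposure at 37 C of p53RE-bla HCT-116 cells (4,000 per well, seeded 5 h prior), cell viability by ATP luminescence.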
The target of assay [8] is 5-hydroxytryptamine receptor 2A (Homo sapiens) (UniProt P28223). The assay is described as follows: 5-hydroxytryptamine receptor 2A (HTR2A) small molecule antagonists, cell-based qHTS assay (AID 1963586). Further: nearly all actives have a fitted effect of over 45% in size. Further: potency means the concentration at half of the fitted maximal effect. The essentials:
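CHO cells stably expressing human HTR2A were plated for 18 h at 37 C, then loaded with calcium dye for 1 h. Compounds were preincubated 5 min at room temperature before DOI (4 nM solution) was added. Kinetic fluorescence was read for 3 min.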

The target is the same in assay [9]. Nature of the assay: 5-hydroxytryptamine receptor 2A (HTR2A) small molecule agonists, cell-based qHTS assay (AID 1963587). Further: nearly all actives have a fitted effect of over 30% in size. Further: potency means the concentration at half of the fitted maximal effect. The essentials:
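Kinetic calcium-flux fluorescence (2 min, 1 sec intervals) after compound addition in agonist mode. HTR2A-CHO cells were cultured 18 h, then dye-loaded 1 h at 37 C.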

For assay [10], the target named is Muscarinic acetylcholine receptor M1 (Homo sapiens) (UniProt P11229). The assay is described as follows: Cholinergic receptor muscarinic 1 (CHRM1) small molecule antagonists, cell-based qHTS assay (AID 1963588). Further: nearly all actives have a fitted effect of over 40% in size. The essentials: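 Compounds were tested at 15 concentrations in three independent runs. Dye-loaded CHRM1-CHO cells were exposed 5 min at room temperature before stimulation by acetylcholine added at 50nM. Intracellular calcium was read kinetically on FDSS for 3 min.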
Chain of Muscarinic acetylcholine receptor M1 (Homo sapiens) (P11229 whole entry, looked up): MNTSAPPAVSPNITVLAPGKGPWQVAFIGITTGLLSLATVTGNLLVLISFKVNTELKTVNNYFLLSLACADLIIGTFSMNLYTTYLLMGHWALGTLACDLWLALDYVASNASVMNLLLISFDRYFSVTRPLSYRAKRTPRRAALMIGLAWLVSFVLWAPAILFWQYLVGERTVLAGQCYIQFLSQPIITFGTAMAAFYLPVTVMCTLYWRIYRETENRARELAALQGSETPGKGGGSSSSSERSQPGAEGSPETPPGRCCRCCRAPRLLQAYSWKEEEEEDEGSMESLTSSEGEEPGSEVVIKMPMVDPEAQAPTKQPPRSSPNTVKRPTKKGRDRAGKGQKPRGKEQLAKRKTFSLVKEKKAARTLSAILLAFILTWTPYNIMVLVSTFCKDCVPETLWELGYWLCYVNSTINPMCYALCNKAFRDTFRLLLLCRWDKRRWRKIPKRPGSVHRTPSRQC

The target is the same in assay [11]. Nature of the assay: Cholinergic receptor muscarinic 1 (CHRM1) small molecule agonists, cell-based qHTS assay (AID 1963589). Further: nearly all actives have a fitted effect of over 35% in size. The gist of the method:
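Kinetic fluorescence (1 s intervals) of calcium-sensitive dye in human M1 CHO cells after compound addition; cells pre-incubated 18 h at 37 C/5% CO2 and dye-loaded 1 h.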

The nature of assay [12]: cAMP Responsive Elements (CRE) small molecule agonists, cell-based qHTS assay (AID 1963590). The essentials: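 Test agents in DMSO were incubated 3 h at 37 C/5% CO2 with CRE-bla HEK 293T cells seeded 18 h earlier; LiveBLAzer B/G FRET substrate was added and read after 2 h at room temperature.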
The nature of assay [13]: cAMP Responsive Elements (CRE) small molecule antagonists, cell-based qHTS assay (AID 1963591; active means well fitted inhibition curve with a large enough effect in the signal ratio in the repeat runs, not every such curve was filed as active; the % refers to the signal ratio). The gist of the method: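 Reporter line CRE-bla HEK 293T in dialyzed-FBS DMEM; cells preincubated 18 h, treated 3 h with compound plus NKH477 (0.25 uM final); LiveBLAzer FRET, 2 h RT.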
Assay [14] addresses Beta-2 adrenergic receptor (Homo sapiens) (UniProt P07550). Nature of the assay: Adrenergic beta2 receptor (ADRB2) small molecule antagonists, cell-based qHTS assay (AID 1963592). Further: series mostly up to about 92 µM; nearly all actives have a fitted effect of over 50% in size. The essentials: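 Assay format: CHO-ADRB2 cells, 18-20hr seeding at 37C/5% CO2, then compound plus 1nM isoproterenol agonist mix for 0.5hr RT. Homogeneous time-resolved fluorescence cAMP detection after 1hr, expressed as 665/615 nm ratio.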

Assay [15] has the same target. Nature of the assay: Adrenergic beta2 receptor (ADRB2) small molecule agonists, cell-based qHTS assay (AID 1963593).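 Further: CHO cells stably overexpressing human ADRB2.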 The gist of the method: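 CHO cells stably over-expressing ADRB2 were plated overnight at 37C, then dosed with compounds plus a stimulation mix containing 100uM IBMX and 25uM Ro-20-1724 for 0.5hr at room temperature. cAMP was measured by HTRF competition, 1hr.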

Assay [16] has as its target D(2) dopamine receptor (Homo sapiens) (UniProt P14416). Nature of the assay: Dopamine D2 receptor (DRD2) small molecule agonists, cell-based qHTS assay (AID 1963594). Further: nearly all actives have a fitted effect of over 35% in size. The gist of the method: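 cAMP accumulation in DRD2-HEK293 cells measured by HTRF after 1 h detection; compounds added 10 min before NKH477 (200nM […]) forskolin-analogue stimulation, 30 min at room temperature, with Ro20-1724 present at 0.1 mM final.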

Assay [17] shares this target. Nature of the assay: Dopamine D2 receptor (DRD2) small molecule antagonists, cell-based qHTS assay (AID 1963595; active means well fitted inhibition curve with a large enough effect in the signal ratio in the repeat runs, with a control signal flat; the % refers to the signal ratio; further: potency means the concentration at half of the fitted maximal effect). The gist of the method:
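HEK293 cells stably expressing DRD2, preincubated with 0.1 mM Ro20-1724 and compounds 10 min, were stimulated with 200 nM NKH477 plus 12 nM quinpirole for 30 min at room temperature; cAMP measured by HTRF (665/620 nm).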

The nature of assay [18]: p53 small molecule agonists, cell-based qHTS assay with rat liver microsomes (AID 1963578). The essentials: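 Agonist mode in p53RE-bla reporter cells, with compounds co-incubated 16 h at 37 C alongside 0.5 mg/mL rat liver microsomes and 0.5 mg/mL NADPH (final), followed by a 2 h LiveBLAzer detection step.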
Assay [19] in a line: p53 small molecule agonists, cell-based qHTS assay (AID 1963582; active means well fitted activation curve with a large enough effect in the signal ratio in the repeat runs, not every such curve was filed as active; the % refers to the signal ratio). The gist of the method:
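Measured: fluorescence from cleaved LiveBLAzer substrate. System: p53RE-bla cells, 16 h compound treatment at 37 C, 2 h substrate step at room temperature.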

Chain of 5-hydroxytryptamine receptor 2A (Homo sapiens) (P28223 whole entry, looked up): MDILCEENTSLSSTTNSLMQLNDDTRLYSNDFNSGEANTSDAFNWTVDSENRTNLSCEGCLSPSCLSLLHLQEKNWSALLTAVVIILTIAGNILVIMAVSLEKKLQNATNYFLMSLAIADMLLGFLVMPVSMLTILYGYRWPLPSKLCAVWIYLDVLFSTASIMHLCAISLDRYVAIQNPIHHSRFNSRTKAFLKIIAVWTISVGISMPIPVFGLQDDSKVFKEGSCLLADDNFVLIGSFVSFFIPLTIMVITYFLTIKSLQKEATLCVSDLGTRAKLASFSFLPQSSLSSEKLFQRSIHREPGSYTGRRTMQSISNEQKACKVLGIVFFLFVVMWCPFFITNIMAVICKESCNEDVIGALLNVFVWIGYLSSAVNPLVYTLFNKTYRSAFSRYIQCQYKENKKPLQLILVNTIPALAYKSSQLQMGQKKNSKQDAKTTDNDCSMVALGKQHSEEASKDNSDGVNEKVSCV
Chain of Beta-2 adrenergic receptor (Homo sapiens) (P07550 whole entry, looked up): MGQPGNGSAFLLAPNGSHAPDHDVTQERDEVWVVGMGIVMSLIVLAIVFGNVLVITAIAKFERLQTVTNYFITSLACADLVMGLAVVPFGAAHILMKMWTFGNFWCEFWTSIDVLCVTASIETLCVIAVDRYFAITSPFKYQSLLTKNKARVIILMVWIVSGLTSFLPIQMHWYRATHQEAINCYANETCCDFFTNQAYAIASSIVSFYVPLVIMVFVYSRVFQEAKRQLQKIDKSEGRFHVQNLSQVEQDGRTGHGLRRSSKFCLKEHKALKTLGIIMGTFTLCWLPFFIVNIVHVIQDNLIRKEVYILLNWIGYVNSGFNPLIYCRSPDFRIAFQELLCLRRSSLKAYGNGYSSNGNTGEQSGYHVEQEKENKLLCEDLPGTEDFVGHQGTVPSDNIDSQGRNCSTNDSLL
Chain of KiSS-1 receptor (Homo sapiens) (Q969F8 whole entry, looked up): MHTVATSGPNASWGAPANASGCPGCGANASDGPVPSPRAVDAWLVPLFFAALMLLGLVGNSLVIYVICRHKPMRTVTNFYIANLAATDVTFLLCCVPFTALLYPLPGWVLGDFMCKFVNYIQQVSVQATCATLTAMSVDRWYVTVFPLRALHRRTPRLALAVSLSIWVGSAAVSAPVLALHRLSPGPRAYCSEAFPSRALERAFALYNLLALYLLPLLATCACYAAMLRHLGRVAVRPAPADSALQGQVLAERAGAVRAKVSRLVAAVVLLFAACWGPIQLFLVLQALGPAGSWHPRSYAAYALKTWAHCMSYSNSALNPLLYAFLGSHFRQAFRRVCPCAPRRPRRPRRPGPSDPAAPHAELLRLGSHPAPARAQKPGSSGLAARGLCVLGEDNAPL
Chain of D(2) dopamine receptor (Homo sapiens) (P14416 whole entry, looked up): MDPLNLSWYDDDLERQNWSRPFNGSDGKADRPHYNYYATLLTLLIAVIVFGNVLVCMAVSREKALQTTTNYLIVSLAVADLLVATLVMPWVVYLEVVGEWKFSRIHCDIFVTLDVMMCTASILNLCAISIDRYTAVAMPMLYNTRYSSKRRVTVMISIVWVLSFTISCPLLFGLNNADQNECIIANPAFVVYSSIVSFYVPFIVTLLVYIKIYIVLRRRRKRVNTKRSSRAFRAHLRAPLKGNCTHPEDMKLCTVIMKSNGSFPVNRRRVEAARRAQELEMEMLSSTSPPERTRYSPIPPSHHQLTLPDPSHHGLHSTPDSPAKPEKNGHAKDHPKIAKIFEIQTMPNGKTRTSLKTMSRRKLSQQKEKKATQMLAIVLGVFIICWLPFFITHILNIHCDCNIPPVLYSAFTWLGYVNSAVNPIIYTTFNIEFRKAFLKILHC

Consider `C=Cc1ccc(C(C)(C)C)cc1`, for which the Potency result in assay [1], in [2], in assay [3], in assay [4], in assay [5] and in assay [6] was “inactive” throughout. The Potency result in assay [7], in [8], in assay [9], in assay [10], in assay [11] and in [12] was “inactive” in each case. Besides, the Potency entry in [13], in assay [14], in [15], in assay [16] and in assay [17] was “inactive” in each case.

Turning to `CC(C)(C)c1ccc(-c2ccc(C(C)(C)C)cc2)cc1`, the Potency result in [1], in assay [2], in [3], in assay [4], in assay [5] and in [6] was “inactive” each time. The Potency result in assay [7], in assay [8], in [9], in assay [10], in assay [11] and in assay [12] was “inactive” in each case. Also, the Potency result in [14], in assay [16] and in assay [17] was “inactive” each time.

In the case of `CCCCCCOc1cc(C)c(O)c(C)c1C`, the Potency was 31 µM (active) in assay [1], 26 µM (active) in [5], 19 µM (active) in [8] and 39.4 µM (active) in [9]. In addition, the Potency result in [2], in assay [3], in [4], in [18], in assay [19] and in [10] was “inactive” in each case. In [16], the Potency result is “inactive”.

Turning to `CCCCCCCCn1sc(Cl)c(Cl)c1=O`, the Potency was 13.7 µM (active) in [1]; 4.86 µM (active) in assay [2]; 36.3 µM (active) in assay [5]; 36.3 µM (active) in assay [6]; 43.6 µM (active) in assay [9]; 27.3 µM (active) in assay [17]. Moreover, the Potency entry in assay [3], in assay [4], in [18], in assay [10], in [11] and in assay [14] was “inactive” throughout. Also, the Potency result in [15] and in [16] was “inactive” in each case.

Consider `CN1CCN2c3ccccc3Cc3ccccc3C2C1` (stereo not drawn), for which the Potency result in [1], in assay [2], in [3], in assay [4], in assay [18] and in assay [6] was “inactive” throughout. The Potency result in [19], in [12], in [13], in [14], in assay [16] and in assay [17] was “inactive” throughout.

For the compound `CCc1cc(C2=C(C(=O)O)N(c3ccccc3C(F)(F)F)S(=O)(=O)c3ccccc32)cc2c1OCO2`, the Potency result in [1], in assay [2], in assay [3], in [4], in [18] and in [5] was “inactive” each time. Also, the Potency entry in assay [6], in assay [7], in assay [8], in assay [9], in assay [10] and in [11] was “inactive” throughout. Besides, the Potency entry in assay [14] and in [17] was “inactive” in each case.
